# Sampled rows, rich in hits. Any-hit rate of the full collection: about 20%.
# Pf growth 48h – Primary qHTS for delayed death inhibitors of the malarial parasite plastid, 48 hour incubation | P. falciparum luciferase growth in erythrocytes, 48 h | Potency, µM (doses to about 28.7 µM), actives largely listed as inhibitors | 5.9% of 310,000 active
#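 Luciferase-expressing parasites in RBCs, 2% Hct / 0.1% parasitemia final; RPMI 1640 + 0.5% Albumax; 37 C, 5% CO2, one generation; luminescence read-out, lower signal = inhibition.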
# CHX counter – Cycloheximide Counterscreen for Small Molecule Inhibitors of Shiga Toxin. AID 2314, 2010. 12% of 300,000 active. max response, %. cell reporter, cycloheximide protein synthesis inhibition counterscreen; in the data active = max response mostly above about 13%, no sharp cut-off; inactive = mostly below about 14%; also: read at 38.3 µM for the half of the compounds with a filed dose
# Pf growth 96h – Primary qHTS for delayed death inhibitors of the malarial parasite plastid, 96 hour incubation | P. falciparum luciferase reporter growth, 96 h | Potency, µM (series often up to 28.7 µM), hits mostly inhibitors | 6.9% of 320,000 active
#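 P. falciparum expressing integrated firefly luciferase grown in erythrocytes (2% hematocrit, 0.05% parasitemia final) with compounds for 96 hours at 37 C, 5% CO2. Growth inhibition read as loss of luminescence after adding luciferase detection reagent.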
# Shiga inhibitor – A qHTS for Small Molecule Inhibitors of Shiga Toxin | Vero cells, Shiga toxin protein synthesis inhibition reporter | inhibition, % at 38.7 µM | 9.2% of 290,000 active | AID 2315, 2010; in the data active = inhibition mostly above about 28%, no sharp cut-off; inactive = mostly below about 43%
# HCMV antiviral – qHTS Assay for inhibitors of the human cytomegalovirus (HCMV). activity change, negative = inhibition, % at 57.5 µM. HFF cells, HCMV-luciferase reporter, 72 h; stronger effect = lower value. 4.5% of 410,000 active; in the data active = activity change below about -60%; inconclusive = no clear call, values can overlap the other calls; inactive = above about -39%
#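 Two-dose cell screen: HFF monolayers treated with compounds and infected with luciferase-expressing HCMV at 1 PFU/cell, 72 h at 37C, then lysed for luciferase measurement.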
# A number is an active result; - = inactive; ? = inconclusive; . = no result given; [ ] = remark or other dose. Unless noted, calls follow the shape of the dose curve; as a rule, active = well fitted inhibition curve with a large enough effect; inconclusive = small, poorly fitted or top-dose-only effect, or another doubt; inactive = no such curve, though single readings can be large or run the other way.
SMILES,Pf growth 48h,CHX counter,Pf growth 96h,Shiga inhibitor,HCMV antiviral
Cc1cccc(SCC(=O)Nc2ccc3c(c2)OCCO3)c1,-,39,-,102,-
COc1ccc(-c2c(-c3cc(OC)cc(OC)c3)n(C)c3ccc(-c4cnc(N)nc4)cc23)cc1,.,.,.,.,-
CN(C)CCN1C(=O)c2oc3ccccc3c(=O)c2C1c1cccc(Br)c1 (configuration not stated),?,-,?,-,-
Cc1ccc(NC(=O)C2CCCO2)cc1[N+](=O)[O-] (configuration not stated),-,27.6,2.62µM,-,-
O=C(CSc1nnc2sc3ccccc3n12)c1ccco1,-,40,-,100,-
COCCN(CC(=O)Nc1cccc(S(=O)(=O)N2CCCC2)c1)Cc1nc2ccccc2c(=O)[nH]1,10.4µM,.,?,.,-
CC#CC[N+](C)(C)CCCCCCCCCCCC,2.9µM,-,0.59µM,-,-101
CCOc1ccc(C(=O)N/N=C/c2cc(Cl)ccc2[N+](=O)[O-])cc1,-,-,?,-,-
CCOC(=O)N1CCN(C(=O)c2ccc3c(=O)n(CCc4ccccc4)c(=S)[nH]c3c2)CC1,?,-,8.3µM,-,-
COc1ccccc1OCC(=O)OC/C(O)=C(\C#N)c1nc2ccccc2[nH]1,-,15.6,?,-,-99.4
Cc1c(C)c2cc3c(c(C)c2oc1=O)OCN(CCc1ccc(F)cc1)C3,.,.,.,.,-
CNC(=S)N1N=C(c2ccc(Br)cc2)CC1c1ccc(OC)cc1 (configuration not stated),-,-,10.4µM,-,-
CCc1cc(=O)oc2cc(C)cc(OCC(=O)NCc3ccccn3)c12,-,-,?,-,-
CCCCc1ccc(Nc2cc(C)nc(-n3nc(C)cc3C)n2)cc1,.,.,.,.,-97
CCc1noc(C)c1C(=O)Nc1ccc(Cl)c(S(=O)(=O)N2CCCCC2)c1,9.3µM,.,?,.,-
COc1cc(NC(=O)c2cccc(C)c2)ccc1NC(=O)c1cc2ccccc2o1,-,13,-,-,-87
COc1ccc(-c2cc(=O)oc3cc(OC(=O)C4CCCCC4)c(Cl)cc23)cc1,-,-,?,-,-90.8
COc1ccc(NC(=O)CSc2nc(N)c3cc4c(nc3n2)CCCC4)c(OC)c1,-,-,?,-,-
COC(=O)c1cc(S(=O)(=O)NCC2CCN(CCc3cccs3)CC2)c[nH]1,-,-,?,-,-
CCOC(=O)c1ccc(NC(=O)c2cc3c(n(-c4ccc(C)cc4)c2=O)CC(C)(C)CC3=O)cc1,.,.,.,.,-
Cc1noc(COc2ccccc2OCC(N)=O)n1,.,.,.,.,-
CCOC(=O)c1c(C)[nH]c(C)c1C(=O)CSc1nc2ccccc2c(=O)n1-c1ccccc1C,10.4µM,-,?,-,?
C[C@H](CO)N1C[C@H](C)[C@@H](CN(C)Cc2ccncc2)Oc2ncc(Br)cc2C1=O,.,.,.,.,-
CSCC[C@H](NC(=O)C(C)Oc1ccc(Cl)cc1)c1nc2ccccc2[nH]1 (some centres not stated),?,-,6.6µM,-,-
COc1ccc(C(=O)O)cc1N1C(=O)Nc2ccccc2N1O,-,-,-,-,-
SMILES,Pf growth 48h,CHX counter,Pf growth 96h,Shiga inhibitor,HCMV antiviral
O=C(Cn1ncc2c(=O)oc3ccccc3c21)NC1CC1,-,-,?,-,-
CCN(Cc1ccncc1)S(=O)(=O)c1ccc(C(C)=O)cc1,?,-,?,-,?
C/C(=N\NC(=O)c1cccc(F)c1)c1ccc(Br)s1,?,39.1,3.7µM,-,-
O=C(O)c1ccc(CS(=O)(=O)c2c(Cl)cccc2Cl)o1,-,-,?,-,-
O=C(Nc1cccn2nc(COCCO)nc12)C(c1ccccc1)c1ccccc1,.,.,.,.,-
CCCCNC(=O)c1ccc2c(c1)N(CC)C(=O)c1ccccc1S2(=O)=O,-,-,1.5µM,-,-
Cc1c(/C=N/n2cnnc2)c2ccccc2n1CCOc1ccccc1,13µM,-,?,-,-
CC(Oc1ccc(Br)cc1)C(=O)NCC1(N2CCCCC2)CCCCC1 (configuration not stated),?,.,?,.,-
O=C(CCC(=O)Nc1ccc(F)cc1)N/N=C/c1cccc(Br)c1,-,-,-,-,-
CC1(c2ccccn2)Nc2ccccc2-c2nc3ccccc3n21 (configuration not stated),1.7µM,-,-[5.75 µM],-,-

# High-throughput results deposited in PubChem BioAssay by National Center for Advancing Translational Sciences (NCATS).
